Records with an inconclusive call do not appear. Entries that show only a call come without a potency. The source made the active and inactive calls. The call rests on the fitted dose curve; in most records, active means well fitted cell-killing curve with a large enough effect in the repeat runs; inconclusive means weak or mixed curves, or effect the other way; inactive means no such curve, though single readings can be large or run the other way.

This assay can be described thus: qHTS assay to identify small molecule antagonists of the glucocorticoid receptor (GR) signaling pathway - cell viability counter screen (AID 720693). Further: nearly all actives have a fitted effect of over 55% in size. The conditions noted are these: GR-bla HeLa viability, CellTiter-Glo luminescence, 18 h, with 5 nM dexamethasone present; series mostly up to 58.5 µM. An excerpt: National Center for Advancing Translational Sciences [NCATS]
NIH Chemical Genomics Center [NCGC]
U.S. Environmental Protection Agency [EPA]
National Institutes of Environmental Health Sciences [NIEHS]
National Toxicology Program [NTP]
U.S. Food and Drug Administration [FDA]
The Glucocorticoid receptor (GR) is one of the members of the nuclear receptor family of ligand-dependent transcription factors. GR plays a critical role in carbohydrate, protein and lipid metabolisms and programmed cell death. CellSensor GR-bla HeLa cell line (Invitrogen) contains a beta-lactamase reporter gene under the control of the glucocorticoid response element stably integrated into HeLa cells, a cervical cancer cell line that expresses glucocorticoid receptor. The activation of the reporter gene under culture conditions can be detected by fluorescence intensity. This cell line has been used to screen the Tox21 10K compound library and to identify the compounds that inhibit the GR signaling. The cytotoxicity of the Tox21 compound library against the GR-bla HeLa cell line was tested in parallel by measuring the cell viability using CellTiter-Glo assay in the same wells.
Tox21 Assay Protocol Summary:
The GR-bla HeLa cells were dispensed at 1500 cells/5 ul/well in 1536-well black wall/clear bottom plates using a Multidrop Combi (ThermoFisher Scientific, Waltham, MA) dispenser. After the assay plates were incubated at a 37 C/5% CO2 incubator for 4 hours, 23 nL of compounds dissolved in DMSO, positive controls or DMSO only was transferred to the assay plate by a pintool station (Kalypsys, San Diego, CA), followed by addition of 1 uL of dexamethasone (5 nM, final concentration in the well). The plates were incubated at 37 C for 18 hours. After 1 uL of LiveBLAzerTM B/G FRET substrate was added using a Flying Reagent Dispenser (Aurora Discovery, San Diego, CA), the plates were incubated at room temperature (RT) for 2 hours, and fluorescence intensity was measured by an Envision plate reader (PerkinElmer, Shelton, CT). After measurement of bla assay, 3 ul CellTiter-Glo (Promega, Madison, WI) was added to measure the cytotoxicity and the plates were then incubated at RT for 30 min. The luminescence was measured using a ViewLux (Perkin Elmer) plate reader.
For orientation: qHTS replaces the single test concentration by a dilution series.
For the compound `OC/C(Br)=C(\Br)CO`, the Potency result was “inactive”.

For the compound `CC1=NN(c2ccc(C(=O)O)cc2)C(=O)C1`, the Potency result was “inactive”.

On to `CC#N`, for which the Potency entry is “inactive”. As for `CCc1cccc(N(C)C(N)=Nc2cccc3ccccc23)c1`, the Potency result was “inactive”. For `Nc1nccs1`, the Potency entry was “inactive”. Take `CCCCCCCCCCCCCCC[C@H](O)[C@@H](N)CO`: the Potency entry was “inactive”. Take `Cc1nc2ccccc2s1`: the Potency entry is “inactive”. Turning to `CCCCCCCCSCCO`, the Potency entry was “inactive”.

As for `O=C(Nc1ccc([N+](=O)[O-])cc1)Nc1ccc([N+](=O)[O-])cc1`, the Potency result was “inactive”. As for `CC(C)=CC=O`, the entry is “inactive”. For the compound `O=C(O)c1cccc(O)c1`, the Potency result was “inactive”.

`CCN(CC)CCNC(=O)c1ccc(NC(C)=O)cc1`: the Potency entry is “inactive”. Turning to `O=C(CCCN1CCN(c2ccc(F)cc2)CC1)NC1c2ccccc2CSc2ccccc21` (stereo not given), the Potency entry is “inactive”.

For the compound `CCCCC(CC)CNCC(CC)CCCC` (stereo not given), the Potency entry was “inactive”. In the case of `CCCCCCCCCCOS(=O)(=O)O` it was “inactive”.

As to `CCOC(=O)C(C)Oc1ccc(Oc2nc3ccc(Cl)cc3o2)cc1` (stereo not given), the Potency entry was “inactive”. As for `COc1ccccc1N=Nc1c(S(=O)(=O)O)cc2cc(S(=O)(=O)O)cc(NC(C)=O)c2c1O`, the entry is “inactive”; as for `C[C@]12CCC(=O)C=C1C=C[C@@H]1[C@@H]2CC[C@@]2(C)[C@H]1CC[C@@]21CCC(=O)O1`, “inactive”. As for `CCc1c2c(nc3ccc(OC(=O)N4CCC(N5CCCCC5)CC4)cc13)-c1cc3c(c(=O)n1C2)COC(=O)[C@]3(O)CC`, the entry is “inactive”; as for `CCOC(=O)/C=C/C(=O)O`, “inactive”. As to `Cc1cc(C(=C2C=CC(=Nc3ccc(S(=O)(=O)O)cc3S(=O)(=O)O)C=C2)c2ccc(Nc3ccc(S(=O)(=O)O)cc3)cc2)ccc1N`, the Potency result was “inactive”. As for `C=CC(C)(C)CC(=O)OC`, the entry is “inactive”; as for `c1cc[c]([Bi]([c]2ccccc2)[c]2ccccc2)cc1`, “inactive”; as for `CCCCC1C(=O)N(c2ccccc2)N(c2ccc(O)cc2)C1=O` (stereo not given), “inactive”. On to `Cc1cc(S(=O)(=O)O)ccc1N=Nc1c(O)ccc2ccccc12`, for which the Potency entry is “inactive”. As for `CCCOCCOCCO`, the entry is “inactive”; as for `CC(C)c1nnc2ccc(-c3ocnc3-c3cc(F)ccc3F)cn12`, “inactive”; as for `CC(C)(CCl)c1ccccc1`, “inactive”. In the case of `C[C@@H]1C[C@H]2[C@@H]3CCC4=CC(=O)C=C[C@]4(C)[C@@]3(F)[C@@H](O)C[C@]2(C)[C@@]1(O)C(=O)CO` it was “inactive”; in that of `c1cnc2c(n1)CCCC2`, “inactive”. As for `CCOC(=O)c1ccccc1C`, the entry is “inactive”. For `O=C(CS)OCCOC(=O)CS`, the Potency result was “inactive”. For the compound `OC(CCCN1CCCCC1)(c1ccccc1)c1ccccc1`, the Potency entry was “inactive”. Consider `COCCOC`, for which the Potency entry was “inactive”. On to `Cc1ccc(S)cc1`, for which the Potency result was “inactive”.

Take `OCC1CC=CCC1` (stereo not given): the Potency entry was “inactive”.

For the compound `CC(=O)OCC(=O)[C@H]1CC[C@H]2[C@@H]3CCC4=CC(=O)CC[C@]4(C)[C@H]3CC[C@]12C`, the Potency entry is “inactive”. As for `CC(C)CCCCCOC(=O)CCCCC(=O)OCCCCCC(C)C`, the Potency result was “inactive”.

As to `Cc1ccccc1N1C(=O)c2cc(S(N)(=O)=O)c(Cl)cc2NC1C` (stereo not given), the Potency entry is “inactive”. In the case of `CC(C)(C)C(=O)O` it was “inactive”.

The record behind these values is PubChem BioAssay (Tox21).
